# In ChEMBL document CHEMBL1961873, “Compounds: GSK PKIS; Assays: Nanosyn kinase panel” (2012):
# Key:
# [1] = biological target: Glycogen synthase kinase-3 beta (Homo sapiens) (UniProt P49841); conditions: at 1 µM;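 note: reported values are mean percent inhibition of GSK3B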
# [2] = biological target: Homeodomain-interacting protein kinase 1 (Homo sapiens) (UniProt Q86Z02); conditions: at 0.1 µM
# [3] = biological target: Homeodomain-interacting protein kinase 1 (Homo sapiens) (UniProt Q86Z02); conditions: at 1 µM
# [4] = biological target: T1, Homeodomain-interacting protein kinase 4 (Homo sapiens) (UniProt Q8NE63); conditions: at 0.1 µM
# T1 sequence (whole entry): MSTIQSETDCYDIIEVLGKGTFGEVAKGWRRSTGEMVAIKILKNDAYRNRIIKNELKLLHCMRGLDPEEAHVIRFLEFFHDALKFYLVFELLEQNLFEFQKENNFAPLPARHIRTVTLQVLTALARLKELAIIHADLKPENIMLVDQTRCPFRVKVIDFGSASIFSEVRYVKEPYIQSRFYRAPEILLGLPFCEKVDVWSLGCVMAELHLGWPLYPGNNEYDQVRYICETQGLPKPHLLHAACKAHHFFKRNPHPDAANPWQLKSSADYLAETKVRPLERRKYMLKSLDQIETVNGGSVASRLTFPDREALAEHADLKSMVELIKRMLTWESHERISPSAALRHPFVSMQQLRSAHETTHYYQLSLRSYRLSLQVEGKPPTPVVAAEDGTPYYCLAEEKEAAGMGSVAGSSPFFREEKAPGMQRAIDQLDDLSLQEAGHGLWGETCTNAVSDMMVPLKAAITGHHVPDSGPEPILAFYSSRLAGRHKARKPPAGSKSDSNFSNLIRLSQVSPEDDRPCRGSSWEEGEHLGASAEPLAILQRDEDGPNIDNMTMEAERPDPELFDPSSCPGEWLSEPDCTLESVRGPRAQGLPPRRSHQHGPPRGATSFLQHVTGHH
# [5] = biological target: T1, Homeodomain-interacting protein kinase 4 (Homo sapiens); conditions: at 1 µM
# [6] = biological target: Mitogen-activated protein kinase 9 (Homo sapiens) (UniProt P45984); conditions: at 0.1 µM
# [7] = biological target: Mitogen-activated protein kinase 9 (Homo sapiens) (UniProt P45984); conditions: at 1 µM
# [8] = biological target: Mitogen-activated protein kinase 1 (Homo sapiens) (UniProt P28482); conditions: at 0.1 µM
# [9] = biological target: Mitogen-activated protein kinase 1 (Homo sapiens) (UniProt P28482); conditions: at 1 µM
# [10] = biological target: Mitogen-activated protein kinase 3 (Homo sapiens) (UniProt P27361); conditions: at 0.1 µM;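 note: each value is a mean inhibition figure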
# Chain of Mitogen-activated protein kinase 3 (Homo sapiens) (P27361 whole entry): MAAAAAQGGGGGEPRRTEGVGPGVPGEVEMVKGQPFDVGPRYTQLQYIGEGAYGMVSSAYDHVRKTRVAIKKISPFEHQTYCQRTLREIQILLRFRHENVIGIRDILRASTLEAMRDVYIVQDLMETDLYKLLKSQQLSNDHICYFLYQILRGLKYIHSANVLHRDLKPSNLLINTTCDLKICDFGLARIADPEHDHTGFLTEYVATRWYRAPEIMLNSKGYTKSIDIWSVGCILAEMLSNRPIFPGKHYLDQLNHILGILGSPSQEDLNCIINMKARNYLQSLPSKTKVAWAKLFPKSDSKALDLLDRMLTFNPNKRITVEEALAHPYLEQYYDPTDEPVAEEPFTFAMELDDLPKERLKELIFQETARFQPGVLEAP
# Chain of Glycogen synthase kinase-3 beta (Homo sapiens) (P49841 whole entry, looked up): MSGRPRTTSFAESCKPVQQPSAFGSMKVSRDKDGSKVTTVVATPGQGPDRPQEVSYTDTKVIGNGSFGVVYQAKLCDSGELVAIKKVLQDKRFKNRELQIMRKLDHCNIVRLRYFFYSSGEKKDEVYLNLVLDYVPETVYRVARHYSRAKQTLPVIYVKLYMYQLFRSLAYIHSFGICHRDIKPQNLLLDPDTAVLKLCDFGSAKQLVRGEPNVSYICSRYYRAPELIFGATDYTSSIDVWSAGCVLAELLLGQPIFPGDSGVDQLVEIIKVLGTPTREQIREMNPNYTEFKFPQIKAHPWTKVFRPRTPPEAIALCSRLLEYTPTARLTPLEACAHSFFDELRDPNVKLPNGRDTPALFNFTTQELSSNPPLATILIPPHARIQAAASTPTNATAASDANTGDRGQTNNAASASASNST
# Chain of Mitogen-activated protein kinase 9 (Homo sapiens) (P45984 whole entry, looked up): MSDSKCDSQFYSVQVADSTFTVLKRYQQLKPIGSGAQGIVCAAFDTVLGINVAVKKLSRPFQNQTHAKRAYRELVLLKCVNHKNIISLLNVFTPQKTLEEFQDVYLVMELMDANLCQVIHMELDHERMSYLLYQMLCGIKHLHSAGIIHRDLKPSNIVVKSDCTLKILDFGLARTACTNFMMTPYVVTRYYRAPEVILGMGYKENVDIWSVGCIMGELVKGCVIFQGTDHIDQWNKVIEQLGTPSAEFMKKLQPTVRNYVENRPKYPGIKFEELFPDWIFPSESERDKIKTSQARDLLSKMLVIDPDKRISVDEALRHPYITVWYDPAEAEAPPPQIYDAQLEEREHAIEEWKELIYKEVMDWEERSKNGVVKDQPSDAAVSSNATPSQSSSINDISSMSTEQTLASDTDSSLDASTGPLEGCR
# Chain of Homeodomain-interacting protein kinase 1 (Homo sapiens) (Q86Z02 whole entry, looked up): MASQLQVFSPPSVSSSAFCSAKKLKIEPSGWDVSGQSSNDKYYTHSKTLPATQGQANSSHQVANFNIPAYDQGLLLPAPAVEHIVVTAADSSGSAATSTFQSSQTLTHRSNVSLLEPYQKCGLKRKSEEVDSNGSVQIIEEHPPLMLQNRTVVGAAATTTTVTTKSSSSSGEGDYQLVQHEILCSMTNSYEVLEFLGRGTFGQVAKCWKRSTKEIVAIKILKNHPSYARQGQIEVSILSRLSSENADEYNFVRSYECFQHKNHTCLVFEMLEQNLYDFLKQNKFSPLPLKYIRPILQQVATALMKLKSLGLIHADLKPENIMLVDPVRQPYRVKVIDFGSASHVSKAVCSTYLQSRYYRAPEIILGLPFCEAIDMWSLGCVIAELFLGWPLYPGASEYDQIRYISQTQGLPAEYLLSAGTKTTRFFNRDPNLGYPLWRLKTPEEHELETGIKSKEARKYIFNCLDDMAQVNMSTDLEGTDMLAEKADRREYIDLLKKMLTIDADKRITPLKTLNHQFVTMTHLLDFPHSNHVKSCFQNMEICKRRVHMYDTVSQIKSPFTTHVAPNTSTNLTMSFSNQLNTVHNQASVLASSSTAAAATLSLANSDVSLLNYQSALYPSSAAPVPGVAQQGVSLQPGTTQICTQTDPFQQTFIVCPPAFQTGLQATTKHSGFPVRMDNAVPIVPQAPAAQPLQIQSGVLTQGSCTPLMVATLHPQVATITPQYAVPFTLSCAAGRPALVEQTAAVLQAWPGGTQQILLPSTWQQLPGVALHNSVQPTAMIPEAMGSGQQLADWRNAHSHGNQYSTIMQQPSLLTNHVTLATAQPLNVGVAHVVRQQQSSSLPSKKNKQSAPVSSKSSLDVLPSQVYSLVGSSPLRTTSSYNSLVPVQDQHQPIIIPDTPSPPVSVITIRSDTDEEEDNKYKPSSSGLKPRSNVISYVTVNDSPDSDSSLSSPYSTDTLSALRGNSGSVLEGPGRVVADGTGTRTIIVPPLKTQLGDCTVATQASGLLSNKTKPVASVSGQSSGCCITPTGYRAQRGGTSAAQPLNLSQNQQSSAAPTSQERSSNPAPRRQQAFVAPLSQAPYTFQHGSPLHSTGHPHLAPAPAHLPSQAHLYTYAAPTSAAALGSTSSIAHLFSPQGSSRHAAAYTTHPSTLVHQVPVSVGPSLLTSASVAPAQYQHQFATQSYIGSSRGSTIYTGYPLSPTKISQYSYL
# Chain of Mitogen-activated protein kinase 1 (Homo sapiens) (P28482 whole entry): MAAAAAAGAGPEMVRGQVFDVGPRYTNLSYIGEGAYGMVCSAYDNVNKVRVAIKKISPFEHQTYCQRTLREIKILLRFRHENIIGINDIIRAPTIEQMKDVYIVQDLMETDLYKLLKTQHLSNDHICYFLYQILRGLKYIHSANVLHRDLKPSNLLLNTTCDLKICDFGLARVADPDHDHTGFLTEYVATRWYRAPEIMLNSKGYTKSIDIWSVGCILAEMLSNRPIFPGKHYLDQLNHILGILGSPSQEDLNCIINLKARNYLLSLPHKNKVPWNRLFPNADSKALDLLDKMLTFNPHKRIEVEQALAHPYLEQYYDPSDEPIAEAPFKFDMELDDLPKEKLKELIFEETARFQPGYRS
Structure (SMILES),inhibition [1],inhibition [2],inhibition [3],inhibition [4],inhibition [5],inhibition [6],inhibition [7],inhibition [8],inhibition [9],inhibition [10]
CCn1c(-c2nonc2N)nc2c(C#CCN)ncc(OCCCN)c21,14.4%,3.64%,2.54%,1.45%,2.86%,-2.82%,-3.07%,-2.43%,-4.85%,-3.01%
COc1cc2c(cc1Nc1nc(Nc3ccsc3C(N)=O)c3cc[nH]c3n1)N(C(=O)CN(C)C)CCC2,2.63%,-2.33%,5.85%,2.25%,5.44%,3.02%,8.04%,,,2.93%
COc1cccc(-n2ncc3c(N/N=C/c4ccncc4)ncnc32)c1,89.2%,26.6%,69.8%,19.6%,61.3%,0.79%,11.2%,5.32%,7.16%,4.96%
COc1cc(C=NNc2ncnc3c2cnn3Cc2ccccc2)ccc1O,17.7%,-2.83%,1.68%,-0.49%,2.59%,-0.98%,-0.48%,2.37%,-6.99%,-2.79%
COc1cccc(COc2cc(-n3cnc4ccccc43)sc2C(N)=O)c1,2.12%,-6.56%,1.66%,-0.59%,2.84%,2.36%,-2.62%,1.13%,1.97%,2.69%
CCn1c(-c2nonc2N)nc2c(C#CC(C)(C)O)nc(O[C@@H](CN)c3ccccc3)cc21,84.6%,10.4%,55.3%,3.23%,36.3%,2.01%,1.01%,-1.73%,5.15%,0.9%
CCn1c(-c2nonc2N)nc2c(C#CC(C)(C)O)ncc(OC[C@@H]3CCCN3)c21,46.9%,-6.24%,6.03%,0.03%,0.31%,-0.05%,0.92%,1.59%,1.3%,1.69%
NC(=O)c1sc(-n2cnc3cc(C(F)(F)F)ccc32)cc1OCc1ccccc1Br,2.38%,-3.51%,0.77%,-0.26%,2.95%,0.9%,1.72%,0.51%,2.13%,3.5%
NS(=O)(=O)c1ccc(N/C=C2\C(=O)Nc3ccc4ncsc4c32)cc1,65.1%,3.83%,34.7%,1.88%,11.8%,5.59%,20.2%,8.37%,31.1%,5.66%
Fc1ccc(-c2ncn(C3CCNCC3)c2-c2ccnc(Oc3ccccc3)n2)cc1,-1.88%,-7.18%,-6.2%,0.38%,2.3%,,,2.78%,6.09%,2.44%
Cc1cc(-c2ccco2)cc(C)c1/C=C/c1cncc(-c2nn[nH]n2)c1,0.28%,-3.37%,-0.75%,-0.32%,-0.04%,1.02%,0.6%,1.32%,2.18%,3.63%
NS(=O)(=O)c1ccc(-c2ccc3c(NC(=O)C4CC4)n[nH]c3c2)cc1,7.66%,2.52%,7.94%,3.34%,4.2%,3.73%,4.23%,2.15%,3%,1.44%
Nc1nonc1-c1nc2cnccc2n1C1CCCCC1,90%,-0.6%,16.1%,0.63%,10.3%,-0.52%,-0.67%,-1.37%,1.38%,-0.87%
CCn1c(-c2nonc2N)nc2c(C#CC(C)(C)O)ncc(OCC3CCNCC3)c21,55.4%,0.15%,19.7%,1.95%,11.1%,2.04%,2.67%,5.25%,4.1%,5.07%
